From paper doi:10.1101/2024.03.05.583629 come the findings set out here.

For the assay, the target named is pT7_6His-AlfaTag-HOXD13 (human, UniProt P35453 263-343). The assay is described as follows: PADIT-seq. Particulars: dsDNA, one strand shown.
Chain of pT7_6His-AlfaTag-HOXD13 (P35453 263-343): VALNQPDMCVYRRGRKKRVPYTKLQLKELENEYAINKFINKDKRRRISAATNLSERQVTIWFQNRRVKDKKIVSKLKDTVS
With “CTCGAGGATATCAAGATCTGGCCTCGGCTTTCCACGCGGAACCTCTAGCTAGCCGACTCACTATAGGGATAATCGCCCTGAGCAAAGACC”, the binding signal is -0.793 ± 0.11 log2FC.

The sequence “CTCGAGGATATCAAGATCTGGCCTCGGCGTGATAAAAGGAACCTCTAGCTAGCCGACTCACTATAGGGATAATCGCCCTGAGCAAAGACC” showed a binding signal of 1.99 ± 0.0801 log2FC.

As for “CTCGAGGATATCAAGATCTGGCCTCGGCGGCTTAAAAGGAACCTCTAGCTAGCCGACTCACTATAGGGATAATCGCCCTGAGCAAAGACC”, the binding signal was -0.00793 ± 0.0839 log2FC.

“CTCGAGGATATCAAGATCTGGCCTCGGCCGCAGTCGCGGAACCTCTAGCTAGCCGACTCACTATAGGGATAATCGCCCTGAGCAAAGACC” displayed a binding signal of -1.09 ± 0.145 log2FC.

“CTCGAGGATATCAAGATCTGGCCTCGGCACGTTAAAAGGAACCTCTAGCTAGCCGACTCACTATAGGGATAATCGCCCTGAGCAAAGACC” displayed a binding signal of 1.42 ± 0.0726 log2FC.

For the sequence “CTCGAGGATATCAAGATCTGGCCTCGGCGCGATAAAAGGAACCTCTAGCTAGCCGACTCACTATAGGGATAATCGCCCTGAGCAAAGACC”, the binding signal was 1.22 ± 0.0747 log2FC.

Take “CTCGAGGATATCAAGATCTGGCCTCGGCATTTTATCAGGAACCTCTAGCTAGCCGACTCACTATAGGGATAATCGCCCTGAGCAAAGACC”: the binding signal was 2.32 ± 0.0735 log2FC.

For the sequence “CTCGAGGATATCAAGATCTGGCCTCGGCCTTTTATGGGGAACCTCTAGCTAGCCGACTCACTATAGGGATAATCGCCCTGAGCAAAGACC”, the binding signal was determined as 3.37 ± 0.0902 log2FC.

The sequence “CTCGAGGATATCAAGATCTGGCCTCGGCGTACTAAAAGGAACCTCTAGCTAGCCGACTCACTATAGGGATAATCGCCCTGAGCAAAGACC” showed a binding signal of 0.47 ± 0.0814 log2FC.

Take “CTCGAGGATATCAAGATCTGGCCTCGGCTTTTTAGCGGGAACCTCTAGCTAGCCGACTCACTATAGGGATAATCGCCCTGAGCAAAGACC”: the binding signal is -0.0861 ± 0.121 log2FC.

“CTCGAGGATATCAAGATCTGGCCTCGGCCTTGTAAAAGGAACCTCTAGCTAGCCGACTCACTATAGGGATAATCGCCCTGAGCAAAGACC”: the binding signal was determined as 2.9 ± 0.088 log2FC.

Consider “CTCGAGGATATCAAGATCTGGCCTCGGCGGTGTAAAAGGAACCTCTAGCTAGCCGACTCACTATAGGGATAATCGCCCTGAGCAAAGACC”, for which the binding signal was 0.668 ± 0.0814 log2FC.

As to “CTCGAGGATATCAAGATCTGGCCTCGGCGTTTTAGCTGGAACCTCTAGCTAGCCGACTCACTATAGGGATAATCGCCCTGAGCAAAGACC”, the binding signal was -0.719 ± 0.136 log2FC.

Consider “CTCGAGGATATCAAGATCTGGCCTCGGCCTTTTAAACGGAACCTCTAGCTAGCCGACTCACTATAGGGATAATCGCCCTGAGCAAAGACC”, for which the binding signal was determined as 2.06 ± 0.0696 log2FC.

“CTCGAGGATATCAAGATCTGGCCTCGGCCGTATAAAAGGAACCTCTAGCTAGCCGACTCACTATAGGGATAATCGCCCTGAGCAAAGACC” returned a binding signal of 2.31 ± 0.0858 log2FC.

With “CTCGAGGATATCAAGATCTGGCCTCGGCATTTTAGGAGGAACCTCTAGCTAGCCGACTCACTATAGGGATAATCGCCCTGAGCAAAGACC”, the binding signal was 1.62 ± 0.0831 log2FC.

For “CTCGAGGATATCAAGATCTGGCCTCGGCTTTTTAAGGGGAACCTCTAGCTAGCCGACTCACTATAGGGATAATCGCCCTGAGCAAAGACC”, the binding signal was found to be 1.83 ± 0.0924 log2FC.

“CTCGAGGATATCAAGATCTGGCCTCGGCTTTTTAACGGGAACCTCTAGCTAGCCGACTCACTATAGGGATAATCGCCCTGAGCAAAGACC” returned a binding signal of 1.89 ± 0.0968 log2FC.

As to “CTCGAGGATATCAAGATCTGGCCTCGGCAAGCTAAAAGGAACCTCTAGCTAGCCGACTCACTATAGGGATAATCGCCCTGAGCAAAGACC”, the binding signal is -0.784 ± 0.107 log2FC.

Turning to “CTCGAGGATATCAAGATCTGGCCTCGGCAGTATAAAAGGAACCTCTAGCTAGCCGACTCACTATAGGGATAATCGCCCTGAGCAAAGACC”, the binding signal amounted to 1.92 ± 0.0665 log2FC.

Sequence “CTCGAGGATATCAAGATCTGGCCTCGGCCGCTCGCGCGGAACCTCTAGCTAGCCGACTCACTATAGGGATAATCGCCCTGAGCAAAGACC” displayed a binding signal of -1.03 ± 0.134 log2FC.

As for “CTCGAGGATATCAAGATCTGGCCTCGGCGTTTTAAAGGGAACCTCTAGCTAGCCGACTCACTATAGGGATAATCGCCCTGAGCAAAGACC”, the binding signal was 2.48 ± 0.082 log2FC.

“CTCGAGGATATCAAGATCTGGCCTCGGCAAGGTAAAAGGAACCTCTAGCTAGCCGACTCACTATAGGGATAATCGCCCTGAGCAAAGACC”: the binding signal is -0.357 ± 0.0936 log2FC.

“CTCGAGGATATCAAGATCTGGCCTCGGCGGACTAAAAGGAACCTCTAGCTAGCCGACTCACTATAGGGATAATCGCCCTGAGCAAAGACC” gave a binding signal of -0.896 ± 0.106 log2FC.

On to “CTCGAGGATATCAAGATCTGGCCTCGGCATTTTAACGGGAACCTCTAGCTAGCCGACTCACTATAGGGATAATCGCCCTGAGCAAAGACC”, for which the binding signal stood at 1.87 ± 0.0803 log2FC.

As for “CTCGAGGATATCAAGATCTGGCCTCGGCTTTTTAACCGGAACCTCTAGCTAGCCGACTCACTATAGGGATAATCGCCCTGAGCAAAGACC”, the binding signal was 0.739 ± 0.095 log2FC.
